Reference: PubChem BioAssay (Tox21)
Inconclusive results are not listed. Active and inactive are the calls of the source. Unless noted, calls come from the whole dose curve.

Legend:
[1] = biological target: Estrogen receptor (Homo sapiens) (UniProt P03372); assay: qHTS assay to identify small molecule agonists of the estrogen receptor alpha (ER-alpha) signaling pathway in the presence of an antagonist (AID 1259383); note: top concentration of the series differs between compounds; nearly all actives have a fitted effect of over 15% in size
Procedure, shortened: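 Luminescent ERE-luciferase reporter, VM7Luc4E2 cells (endogenous ER-alpha); 10.0nM ICI-182,780 final; 15-point compound titration; 22hr at 37C; ONE-Glo, 30min RT.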

[2] = qHTS assay to identify small molecule agonists or antagonists of the thyroid stimulating hormone receptor (TSHR) signaling pathway - wild type cell line counter screen (AID 1259384)
Procedure, shortened: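 Counter screen in untransfected Hek293: compounds (15-point titration, triplicate) plus phosphodiesterase inhibitor Ro20-1724 added after 18 h plating; 30 min RT. Intracellular cAMP via competitive d2/cryptate immunoassay, 1 h incubation.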

[3] = biological target: Thyrotropin receptor (Homo sapiens) (UniProt P16473); assay: qHTS assay to identify small molecule antagonists of the thyroid stimulating hormone receptor (TSHR) signaling pathway (AID 1259385); note: nearly all actives have a fitted effect of over 20% in size
Procedure, shortened: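 Antagonist mode: compound-treated TSHR-expressing HEK293 cells were stimulated with 1.5 ng/mL TSH (final) in presence of Ro20-1724 for 30 min at RT. HTRF cAMP detection after 1 h; each compound tested at 15 concentrations, triplicate.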

[4] = qHTS assay to identify small molecule agonists of the estrogen receptor alpha (ER-alpha) signaling pathway in the presence of an antagonist - cell viability counter screen (AID 1259386; active = well fitted curve in the direction sought with a large enough effect in the repeat runs; an effect the other way counts as inactive or inconclusive;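 note: series mostly up to about 92 µM; cells exposed to compounds for 22 h at 37 °C before the viability read; nearly all actives have a fitted effect of over 30% in size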)
Procedure, shortened: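 Using estrogen-depleted VM7Luc4E2 cells, the 15-concentration compound series was applied together with 10.0nM ICI-182,780 and incubated 22hr at 37C/5% CO2. Cell viability was then scored by CellTiter-Fluor.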

[5] = biological target: Progesterone receptor (Homo sapiens) (UniProt P06401); assay: qHTS assay to identify small molecule agonists of the progesterone receptor (PR) signaling pathway (AID 1346784); note: nearly all actives have a fitted effect of over 30% in size
Procedure, shortened: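 PR-UAS-bla HEK 293T cells (beta-lactamase reporter under UAS) in 2% charcoal-stripped FBS, dosed with 23 nL compound after 6 hr, incubated 16hr at 37C. LiveBLAzer B/G FRET substrate added, fluorescence read after 2 hours.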

[6] = qHTS assay to identify small molecule antagonists of the progesterone receptor (PR) signaling pathway - cell viability counter screen (AID 1346798; active = well fitted curve in the direction sought with a large enough effect in the repeat runs; an effect the other way counts as inactive or inconclusive; note: series mostly up to about 92 µM; nearly all actives have a fitted effect of over 50% in size)
Procedure, shortened: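 PR-UAS-bla HEK293T cells, 3,000/well in 2% charcoal-stripped FBS medium, dosed with compounds plus R5020 agonist and incubated 16 h at 37C. Viability then measured in the same wells by CellTiter-Glo luminescence after 30 min at RT.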

[7] = qHTS assay to identify small molecule agonists of the progesterone receptor (PR) signaling pathway - cell viability counter screen (AID 1346799); note: nearly all actives have a fitted effect of over 45% in size
Procedure, shortened: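 Counter screen in the PR-UAS-bla HEK293T wells (2% charcoal-stripped FBS, 16 h compound exposure at 37 C) after the bla read. CellTiter-Glo added, 30 min at room temperature, luminescence read as cell viability.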

[8] = qHTS assay to identify small molecule antagonists of the TGF-beta/Smad signaling pathway - cell viability counter screen (AID 1346824; active = well fitted curve in the direction sought with a large enough effect in the repeat runs; an effect the other way counts as inactive or inconclusive; note: nearly all actives have a fitted effect of over 50% in size)
Procedure, shortened: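 Cytotoxicity counter-screen run in the same wells as the beta-lactamase Smad reporter read: CellTiter-Glo luminescence after 30 min at room temperature. HEK 293T SBE-bla cells had 5 hr compound exposure at 37 C with TGF-beta1 (0.25 ng/mL stock).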

[9] = biological target: Progesterone receptor (Homo sapiens) (UniProt P06401); assay: qHTS assay to identify small molecule antagonists of the progesterone receptor (PR) signaling pathway (AID 1346795; active = well fitted inhibition curve with a large enough effect in the signal ratio in the repeat runs, not every such curve was filed as active; the % refers to the signal ratio)
Procedure, shortened: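 PR-UAS-bla HEK293T cells with beta-lactamase reporter under UAS control, in 2% charcoal-stripped FBS, treated with compounds plus 1 nM promegestone (R5020, final) for 16 hr at 37C. Read-out: FRET beta-lactamase substrate fluorescence after 2 hr at room temperature.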
% is set by controls: 0 for no effect and ±100 for the full control effect.

Chain of Progesterone receptor (Homo sapiens) (P06401 whole entry, looked up): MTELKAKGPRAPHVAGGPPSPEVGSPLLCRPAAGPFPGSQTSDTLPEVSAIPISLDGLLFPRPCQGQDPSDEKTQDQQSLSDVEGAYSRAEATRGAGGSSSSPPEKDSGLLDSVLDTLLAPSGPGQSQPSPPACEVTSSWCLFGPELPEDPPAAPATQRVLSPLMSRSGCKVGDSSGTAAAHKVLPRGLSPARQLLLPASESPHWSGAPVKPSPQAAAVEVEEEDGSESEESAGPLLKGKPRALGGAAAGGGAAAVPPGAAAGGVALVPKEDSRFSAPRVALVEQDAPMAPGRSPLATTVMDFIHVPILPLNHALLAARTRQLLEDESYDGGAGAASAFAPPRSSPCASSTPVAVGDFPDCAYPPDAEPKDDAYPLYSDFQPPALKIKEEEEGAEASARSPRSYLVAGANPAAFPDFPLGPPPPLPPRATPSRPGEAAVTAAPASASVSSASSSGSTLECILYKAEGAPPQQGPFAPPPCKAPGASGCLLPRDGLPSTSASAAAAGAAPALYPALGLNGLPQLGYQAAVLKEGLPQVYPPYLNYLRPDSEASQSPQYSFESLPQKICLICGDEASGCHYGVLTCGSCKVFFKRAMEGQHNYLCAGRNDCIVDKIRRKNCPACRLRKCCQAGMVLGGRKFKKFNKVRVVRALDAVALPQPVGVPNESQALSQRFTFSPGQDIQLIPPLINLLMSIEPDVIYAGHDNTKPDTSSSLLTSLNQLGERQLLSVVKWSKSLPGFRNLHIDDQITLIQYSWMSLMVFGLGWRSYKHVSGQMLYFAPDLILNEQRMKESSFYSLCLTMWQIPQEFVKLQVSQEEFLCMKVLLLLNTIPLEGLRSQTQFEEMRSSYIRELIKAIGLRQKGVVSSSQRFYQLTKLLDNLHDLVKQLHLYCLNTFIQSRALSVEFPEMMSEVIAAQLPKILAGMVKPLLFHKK
Chain of Estrogen receptor (Homo sapiens) (P03372 whole entry, looked up): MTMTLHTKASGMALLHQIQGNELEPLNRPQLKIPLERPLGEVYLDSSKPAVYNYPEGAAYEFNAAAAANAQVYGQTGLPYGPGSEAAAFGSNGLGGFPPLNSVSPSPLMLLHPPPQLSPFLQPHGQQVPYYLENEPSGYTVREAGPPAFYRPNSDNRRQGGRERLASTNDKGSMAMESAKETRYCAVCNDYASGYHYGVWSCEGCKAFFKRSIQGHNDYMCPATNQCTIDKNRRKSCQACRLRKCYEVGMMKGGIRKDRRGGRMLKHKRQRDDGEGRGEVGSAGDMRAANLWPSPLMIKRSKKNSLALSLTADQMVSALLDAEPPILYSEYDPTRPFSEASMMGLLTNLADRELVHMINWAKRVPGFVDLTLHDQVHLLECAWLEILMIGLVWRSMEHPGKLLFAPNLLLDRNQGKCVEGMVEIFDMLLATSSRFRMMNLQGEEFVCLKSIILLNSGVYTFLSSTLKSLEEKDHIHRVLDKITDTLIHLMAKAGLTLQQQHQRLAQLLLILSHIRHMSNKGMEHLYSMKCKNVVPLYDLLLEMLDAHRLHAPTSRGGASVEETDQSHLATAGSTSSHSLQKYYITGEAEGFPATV
Chain of Thyrotropin receptor (Homo sapiens) (P16473 whole entry, looked up): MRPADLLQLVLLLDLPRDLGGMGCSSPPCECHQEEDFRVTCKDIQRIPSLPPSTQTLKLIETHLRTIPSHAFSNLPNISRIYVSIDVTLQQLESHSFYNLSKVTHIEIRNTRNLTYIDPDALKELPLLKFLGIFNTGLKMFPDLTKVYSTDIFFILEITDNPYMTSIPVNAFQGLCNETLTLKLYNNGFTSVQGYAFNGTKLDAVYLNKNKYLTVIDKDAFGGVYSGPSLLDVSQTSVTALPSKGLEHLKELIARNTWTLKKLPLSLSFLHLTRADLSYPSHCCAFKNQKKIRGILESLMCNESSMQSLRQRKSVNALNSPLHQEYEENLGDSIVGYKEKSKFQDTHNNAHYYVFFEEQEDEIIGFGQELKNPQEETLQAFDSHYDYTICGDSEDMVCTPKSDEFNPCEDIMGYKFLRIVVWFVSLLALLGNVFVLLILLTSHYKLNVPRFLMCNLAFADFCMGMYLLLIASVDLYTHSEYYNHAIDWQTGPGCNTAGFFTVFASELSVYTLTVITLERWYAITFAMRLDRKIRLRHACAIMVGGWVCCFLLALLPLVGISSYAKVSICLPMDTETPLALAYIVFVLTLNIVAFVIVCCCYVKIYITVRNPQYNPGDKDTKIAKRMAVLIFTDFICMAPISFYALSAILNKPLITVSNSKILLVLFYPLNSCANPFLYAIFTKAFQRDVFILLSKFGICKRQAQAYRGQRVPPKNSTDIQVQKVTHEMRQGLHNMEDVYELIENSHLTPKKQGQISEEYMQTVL

CC1=C(C(=O)O)N2C(=O)[C@@H](NC(=O)[C@H](N)C3=CCC=CC3)[C@H]2SC1
inactive: Potency [1] | outcome [2] | outcome [3] | outcome [4] | Potency [5] | outcome [6] | outcome [7] | outcome [8]

CN(C)CC/C=C1/c2ccccc2COc2ccc(CC(=O)O)cc21
inactive: outcome [2] | outcome [3] | outcome [4] | Potency [5] | Potency [9] | outcome [6] | outcome [7] | outcome [8]

CC(=O)c1cc(C)oc1C
inactive: outcome [4] | Potency [5] | Potency [9] | outcome [6] | outcome [7] | outcome [8]

CN(C)CCCO[C@@H]1[C@H]2OC(C)(C)O[C@H]2O[C@@H]1C(O)CO (stereo not given in full)
inactive: Potency [1] | outcome [4] | Potency [5] | Potency [9] | outcome [6] | outcome [7] | outcome [8]

CC(O)COC(C)(C)C (stereo not given)
inactive: outcome [3] | outcome [4] | outcome [6] | outcome [7] | outcome [8]

NCC1(Cc2noc(=O)[nH]2)CCCCC1
inactive: Potency [1] | outcome [2] | outcome [3] | outcome [4] | Potency [9] | outcome [6] | outcome [7] | outcome [8]

OCC(O)CN1CCN(c2ccccc2)CC1 (stereo not given)
inactive: outcome [2] | outcome [3] | outcome [4] | Potency [5] | Potency [9] | outcome [6] | outcome [7] | outcome [8]

NCc1ccc(S(N)(=O)=O)cc1
inactive: outcome [3] | outcome [4] | Potency [5] | outcome [6] | outcome [7] | outcome [8]

C=C(C)[C@@H]1CC=C(C)CC1
inactive: Potency [1] | outcome [4] | Potency [5] | Potency [9] | outcome [6] | outcome [7] | outcome [8]

CCOC(CN1CCN(CC(C)C(=O)c2ccccc2)CC1)c1ccccc1 (stereo not given)
inactive: cAMP activity change [2] 5.14% [at 18.9 µM] | activity change, negative = inhibition [3] 0.0091% [at 19 µM] | activity change, negative = cytotoxicity [4] -9.47% [at 19 µM] | activation [5] 0.845% [at 19 µM] | activity change, negative = inhibition [9] 8.35% [at 18.9 µM] | activity change, negative = cytotoxicity [6] 27.5% [at 18.9 µM] | activity change, negative = cytotoxicity [7] 2.31% [at 19 µM] | viability change, negative = cytotoxic [8] -0.107% [at 15.8 µM]

COc1c2occc2c(OC)c2c(=O)cc(C)oc12
inactive: outcome [2] | outcome [3] | outcome [4] | Potency [5] | outcome [6] | outcome [7] | outcome [8]

COC(=O)c1ccccc1C(=O)O
inactive: Potency [1] | outcome [2] | outcome [3] | outcome [4] | Potency [5] | Potency [9] | outcome [6] | outcome [7] | outcome [8]

CC(=O)O[C@H]1C[C@@H]2CC[C@@]1(C)C2(C)C
inactive: outcome [2] | outcome [3] | outcome [4] | Potency [5] | Potency [9] | outcome [6] | outcome [7] | outcome [8]

O=Cc1cc2ccccc2o1
inactive: outcome [2] | outcome [3] | outcome [4] | Potency [5] | Potency [9] | outcome [6] | outcome [7] | outcome [8]

CC(=O)O[Si](C)(OC(C)=O)OC(C)=O
inactive: outcome [2] | outcome [4] | Potency [5] | outcome [6] | outcome [7] | outcome [8]

CCCCCCCCCCCCCCCCCCOCCO
inactive: activation [1] -1.02% [at 19 µM] | activity change, negative = inhibition [3] -0.175% [at 19 µM] | activity change, negative = cytotoxicity [4] 0.983% [at 19 µM] | activation [5] 3.24% [at 19 µM] | activity change, negative = inhibition [9] -1.49% [at 18.9 µM] | viability change, negative = cytotoxic [8] -1.95% [at 15.8 µM]

CC(C)=CCC/C(C)=C/COC=O
inactive: outcome [2] | outcome [3] | outcome [4] | Potency [5] | Potency [9] | outcome [6] | outcome [7] | outcome [8]

CC(=O)CCc1ccc(OC(C)=O)cc1
inactive: Potency [1] | outcome [2] | outcome [3] | outcome [4] | Potency [9] | outcome [6] | outcome [7] | outcome [8]

N#Cc1ccccc1O
inactive: Potency [1] | outcome [2] | outcome [3] | outcome [4] | Potency [5] | Potency [9] | outcome [6] | outcome [7] | outcome [8]

CC(=O)Nc1ccc(OC(=O)c2ccccc2OC(C)=O)cc1
inactive: Potency [1] | outcome [2] | outcome [3] | outcome [4] | Potency [5] | Potency [9] | outcome [6] | outcome [7] | outcome [8]

O=NN(CCCl)C(=O)NC1CCCCC1
inactive: outcome [4] | Potency [5] | outcome [6] | outcome [7] | outcome [8]

Cc1ccc(C(=O)O)cc1[N+](=O)[O-]
inactive: Potency [1] | outcome [2] | outcome [3] | outcome [4] | Potency [5] | Potency [9] | outcome [6] | outcome [7] | outcome [8]

O=[N+]([O-])c1c(Cl)cc(Cl)cc1Cl
inactive: outcome [2] | outcome [4] | Potency [9] | outcome [6] | outcome [7] | outcome [8]

O=C=NCC1CCCC(CN=C=O)C1 (stereo not given)
inactive: Potency [1] | outcome [2] | outcome [3] | outcome [4] | outcome [6] | outcome [7] | outcome [8]

COc1cc2c(cc1OC)CN(C(=O)[C@H](C)N[C@@H](CCc1ccccc1)C(=O)O)[C@H](C(=O)O)C2
inactive: Potency [1] | outcome [2] | outcome [3] | outcome [4] | Potency [5] | Potency [9] | outcome [6] | outcome [7] | outcome [8]

CCC[C@@H]1C[C@@H](C(=O)N[C@@H]([C@H]2O[C@H](SC)[C@H](O)[C@@H](O)[C@H]2O)[C@@H](C)O)N(C)C1
inactive: Potency [1] | outcome [2] | outcome [3] | outcome [4] | outcome [6] | outcome [8]

C#CCN[C@@H]1CCc2ccccc21
inactive: Potency [1] | outcome [2] | outcome [3] | outcome [4] | Potency [5] | Potency [9] | outcome [6] | outcome [7] | outcome [8]

CC1(C)Cc2cccc(N)c2O1
inactive: Potency [1] | outcome [2] | outcome [3] | outcome [4] | Potency [5] | Potency [9] | outcome [6] | outcome [7] | outcome [8]

CCCCCCCCCCCCCBr
inactive: outcome [4] | Potency [9] | outcome [6] | outcome [7] | outcome [8]

CC(CO)(CO)CO
inactive: Potency [1] | outcome [2] | outcome [3] | outcome [4] | Potency [5] | Potency [9] | outcome [6] | outcome [7] | outcome [8]

CC(C)c1ccc(C=O)cc1
inactive: Potency [1] | outcome [2] | outcome [3] | outcome [4] | Potency [5] | Potency [9] | outcome [6] | outcome [7] | outcome [8]

OC[C@H]1O[C@@H](O[C@@H]2[C@@H](CO)O[C@](O)(CO)[C@H]2O)[C@H](O)[C@@H](O)[C@H]1O
inactive: Potency [1] | outcome [2] | outcome [3] | outcome [4] | Potency [5] | outcome [6] | outcome [7] | outcome [8]
